# Laboratory results from PubChem BioAssay (Tox21).
# Several values for one entry are separate records, joined by “and”; a condition that tells them apart may be missing. Equal entries are not always repeated. Results filed as inconclusive are left out. A call without a number means that no potency is given here. Some compounds were tested as several samples or in several runs, with calls that do not always agree. Activity calls are given as the source filed them. Unless noted, the call rests on the fitted dose curve.
# Biological target: Androgen receptor (Homo sapiens) (UniProt P10275)
# Assay: qHTS assay to identify small molecule agonists of the androgen receptor (AR) signaling pathway in the presence of an antagonist (AID 1259381); further: nearly all actives have a fitted effect of over 15% in size; further: potency means the concentration at half of the fitted maximal effect
# Settings: MDA-kb2 MMTV-luciferase, AR agonist + nilutamide, 16 h; series mostly up to 92.4 µM; activation: at the top concentration
# How it was run: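 Here, 15-concentration compound series were pin-transferred onto MDA-kb2 MMTV-luciferase cells already dosed with nilutamide (3.0uM final). After 16hr at 37C, ONE-Glo was added and luminescence read 30min later at room temperature.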
# Androgen receptor (Homo sapiens), sequence (P10275 whole entry, looked up): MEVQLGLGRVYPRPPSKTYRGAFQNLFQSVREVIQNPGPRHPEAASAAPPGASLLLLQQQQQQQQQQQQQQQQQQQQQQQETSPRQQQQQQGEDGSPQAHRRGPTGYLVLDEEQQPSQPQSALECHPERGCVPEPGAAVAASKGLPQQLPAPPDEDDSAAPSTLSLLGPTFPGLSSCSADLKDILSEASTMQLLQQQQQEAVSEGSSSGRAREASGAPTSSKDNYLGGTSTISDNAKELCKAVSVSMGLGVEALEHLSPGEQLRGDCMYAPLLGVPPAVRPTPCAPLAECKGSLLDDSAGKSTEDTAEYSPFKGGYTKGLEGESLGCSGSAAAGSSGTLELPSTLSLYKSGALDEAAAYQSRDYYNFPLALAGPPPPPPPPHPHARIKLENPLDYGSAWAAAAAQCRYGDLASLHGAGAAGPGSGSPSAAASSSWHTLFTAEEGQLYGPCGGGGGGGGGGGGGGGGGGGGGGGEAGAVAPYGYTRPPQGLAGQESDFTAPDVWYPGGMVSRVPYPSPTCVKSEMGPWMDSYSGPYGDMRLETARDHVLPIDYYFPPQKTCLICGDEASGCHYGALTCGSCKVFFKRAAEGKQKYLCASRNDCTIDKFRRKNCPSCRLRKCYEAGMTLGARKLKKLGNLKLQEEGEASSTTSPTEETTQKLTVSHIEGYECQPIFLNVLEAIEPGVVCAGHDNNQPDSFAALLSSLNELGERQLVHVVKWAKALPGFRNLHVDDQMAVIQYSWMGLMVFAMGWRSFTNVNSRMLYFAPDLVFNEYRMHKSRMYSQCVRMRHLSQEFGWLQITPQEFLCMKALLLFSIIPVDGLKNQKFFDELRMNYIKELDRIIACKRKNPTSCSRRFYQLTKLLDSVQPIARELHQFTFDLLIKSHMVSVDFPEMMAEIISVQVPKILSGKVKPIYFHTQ
Structure (SMILES),activation,Potency
C1CCC(C(CC2CCCCN2)C2CCCCC2)CC1 (stereo unspecified),-9.14% [at 42.5 µM] (inactive),–
Nc1ccc2c(c1)CN1C(=O)c3ccccc3C1=N2,–,0.231 µM (active)
O=C(Nc1ncc([N+](=O)[O-])s1)c1cccs1,-6.87% [at 42.5 µM] (inactive),–
COc1cccc(O)c1O,-2.49% (inactive),–

# Test system: not listed separately
# Assay: qHTS assay to identify small molecule antagonists of the estrogen receptor beta (ER-beta) signaling pathway - cell viability counter screen (AID 1259382; active means well fitted cell-killing curve with a large enough effect in the repeat runs; further: nearly all actives have a fitted effect of over 55% in size; further: potency means the concentration at half of the fitted maximal effect;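 on activity change, negative = cytotoxicity: HEK293T cells carrying ER-beta-UAS-bla reporter stimulated with estradiol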)
# Settings: ER-beta-UAS-bla HEK293T viability, CellTiter-Glo luminescence, 16 h; series mostly up to 92.4 µM; activity change, negative = cytotoxicity: at the top concentration
# How it was run: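 Tox21 10K library tested in qHTS format on ER-beta-bla HEK293T cells stimulated with 1nM E2; 16 hr treatment at 37C. Same-well CellTiter-Glo luminescence served as the cell viability measure.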
Structure (SMILES),Potency,"activity change, negative = cytotoxicity"
COc1ccc(OC(F)(F)F)cc1CN[C@H]1CCCN[C@H]1c1ccccc1,30.6 µM (active),–
CCCC[P+](CCCC)(CCCC)CCCC,inactive,–
Oc1ccccc1,inactive,–
CC/C(=C(\c1ccccc1)c1ccc(OCCN(C)C)cc1)c1ccccc1,27.3 µM (active) and 21.9 µM (active) and 29.8 µM (active),–
C1CCC(C(CC2CCCCN2)C2CCCCC2)CC1 (stereo unspecified),18.8 µM (active),–
O=c1[nH]cc(F)c(=O)[nH]1,14.2 µM (active) and inactive,–
Nc1ccc(O)c([N+](=O)[O-])c1,–,-0.761% (inactive)
CN1CCC[C@H]1c1cccnc1,inactive,–
NC(=O)n1c(O)c(C(=O)c2cccs2)c2cc(Cl)ccc21,–,0.519% [at 42.5 µM] (inactive)
OC[C@H]1O[C@H](O[C@]2(CCl)O[C@H](CCl)[C@@H](O)[C@@H]2O)[C@H](O)[C@@H](O)[C@H]1Cl,inactive,–
Cn1c(=O)c2c(ncn2C)n(C)c1=O,inactive,–
CC1(C)S[C@@H]2[C@H](NC(=O)[C@H](N)c3ccccc3)C(=O)N2[C@H]1C(=O)O,inactive,–
F[B-](F)(F)F,inactive,–
Cc1ccc(S(=O)(=O)O)cc1,inactive,–
CC(=O)C(=O)O,inactive,–
C/C=C/C=C/C(=O)O,inactive,–
COc1cccc(O)c1O,–,-27.7% (inactive)
O=C1c2c(O)cccc2Cc2cccc(O)c21,inactive,–
CN[C@H]1CC[C@@H](c2ccc(Cl)c(Cl)c2)c2ccccc21,18.8 µM (active),–
O=C1O[C@H]([C@@H](O)CO)C(O)=C1O,inactive,–
CCCCC(CC)C(=O)O (stereo unspecified),inactive,–
C[C@](N)(Cc1ccc(O)c(O)c1)C(=O)O,inactive,–
COc1ccc(CN(CCN(C)C)c2ccccn2)cc1,inactive,–
CCN(Cc1c(F)cccc1Cl)c1c([N+](=O)[O-])cc(C(F)(F)F)cc1[N+](=O)[O-],43.3 µM (active),–
CC(O)(P(=O)(O)O)P(=O)(O)O,inactive,–
Nc1ccc([N+](=O)[O-])cc1O,–,-13.2% (inactive)
NS(=O)(=O)O,inactive,–

# Biological target: Estrogen receptor (Homo sapiens) (UniProt P03372)
# Assay: qHTS assay to identify small molecule agonists of the estrogen receptor alpha (ER-alpha) signaling pathway in the presence of an antagonist (AID 1259383); further: nearly all actives have a fitted effect of over 15% in size; further: potency means the concentration at half of the fitted maximal effect; on activation: top concentration of the series differs between compounds
# Settings: VM7Luc4E2 cells, ERE-luciferase, +ICI-182,780, 22 h; series mostly up to 92.4 µM; activation: at the top concentration
# How it was run: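 In VM7Luc4E2 cells, 4,000 per well, compounds at 15 concentrations were co-incubated 22hr at 37C with 10.0nM final ICI-182,780. Luminescence from the stably transfected 4×ERE-luciferase reporter was recorded 30min after ONE-Glo addition.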
# Estrogen receptor (Homo sapiens), sequence (P03372 whole entry, looked up): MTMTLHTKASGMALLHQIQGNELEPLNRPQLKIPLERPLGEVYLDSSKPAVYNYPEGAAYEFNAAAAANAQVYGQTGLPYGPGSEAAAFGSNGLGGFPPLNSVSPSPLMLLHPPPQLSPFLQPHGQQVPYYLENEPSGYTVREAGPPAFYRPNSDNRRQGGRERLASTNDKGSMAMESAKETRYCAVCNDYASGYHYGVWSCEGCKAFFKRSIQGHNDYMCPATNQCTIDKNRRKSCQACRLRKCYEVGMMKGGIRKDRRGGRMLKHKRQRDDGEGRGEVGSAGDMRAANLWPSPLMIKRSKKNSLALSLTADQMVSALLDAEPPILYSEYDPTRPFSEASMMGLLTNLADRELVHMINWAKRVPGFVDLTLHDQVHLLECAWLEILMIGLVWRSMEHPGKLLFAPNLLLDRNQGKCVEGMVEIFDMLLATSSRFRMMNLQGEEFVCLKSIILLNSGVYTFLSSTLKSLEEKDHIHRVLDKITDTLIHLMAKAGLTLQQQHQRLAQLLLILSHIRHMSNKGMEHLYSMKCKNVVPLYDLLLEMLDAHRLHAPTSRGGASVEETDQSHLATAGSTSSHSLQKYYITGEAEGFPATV
Structure (SMILES),activation,Potency
COc1ccc(OC(F)(F)F)cc1CN[C@H]1CCCN[C@H]1c1ccccc1,-2.42% (inactive),–
C1CCC(C(CC2CCCCN2)C2CCCCC2)CC1 (stereo unspecified),-0.85% [at 42.5 µM] (inactive),–
O=c1[nH]cc(F)c(=O)[nH]1,–,inactive
Nc1ccc(O)c([N+](=O)[O-])c1,-2.99% (inactive),–
NC(=O)n1c(O)c(C(=O)c2cccs2)c2cc(Cl)ccc21,-10.8% [at 42.5 µM] (inactive),–
Nc1ccc2c(c1)CN1C(=O)c3ccccc3C1=N2,–,0.092 µM (active)
COc1cccc(O)c1O,-1.1% (inactive),–
CN[C@H]1CC[C@@H](c2ccc(Cl)c(Cl)c2)c2ccccc21,-0.658% [at 42.5 µM] (inactive),–
CCN(Cc1c(F)cccc1Cl)c1c([N+](=O)[O-])cc(C(F)(F)F)cc1[N+](=O)[O-],2.25% (inactive),–

# Test system: not listed separately
# Assay: qHTS assay to identify small molecule agonists or antagonists of the thyroid stimulating hormone receptor (TSHR) signaling pathway - wild type cell line counter screen (AID 1259384)
# Settings: HEK293 wild type, cAMP HTRF counter-screen; series mostly up to 92.4 µM; cAMP activity change: at the top concentration
# How it was run: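 Counter screen in untransfected Hek293: compounds (15-point titration, triplicate) plus phosphodiesterase inhibitor Ro20-1724 added after 18 h plating; 30 min RT. Intracellular cAMP via competitive d2/cryptate immunoassay, 1 h incubation.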
Structure (SMILES),cAMP activity change,Potency
COc1ccc(OC(F)(F)F)cc1CN[C@H]1CCCN[C@H]1c1ccccc1,-0.0888% (inactive),–
CCCC[P+](CCCC)(CCCC)CCCC,–,inactive
Oc1ccccc1,–,inactive
CC/C(=C(\c1ccccc1)c1ccc(OCCN(C)C)cc1)c1ccccc1,–,inactive
C1CCC(C(CC2CCCCN2)C2CCCCC2)CC1 (stereo unspecified),"12.9% [at 42.5 µM, stronger effect = higher value] (inactive)",–
O=c1[nH]cc(F)c(=O)[nH]1,–,inactive
NC(=O)n1c(O)c(C(=O)c2cccs2)c2cc(Cl)ccc21,"-11.3% [at 42.5 µM, stronger effect = higher value] (inactive)",–
OC[C@H]1O[C@H](O[C@]2(CCl)O[C@H](CCl)[C@@H](O)[C@@H]2O)[C@H](O)[C@@H](O)[C@H]1Cl,–,inactive
CC1(C)S[C@@H]2[C@H](NC(=O)[C@H](N)c3ccccc3)C(=O)N2[C@H]1C(=O)O,–,inactive
Nc1ccc2c(c1)CN1C(=O)c3ccccc3C1=N2,"-1.34% [at 18.9 µM, stronger effect = higher value] (inactive)",–
F[B-](F)(F)F,–,inactive
O=C(Nc1ncc([N+](=O)[O-])s1)c1cccs1,"-4.88% [at 42.5 µM, stronger effect = higher value] (inactive)",–
CC(=O)C(=O)O,–,inactive
C/C=C/C=C/C(=O)O,–,inactive
O=C1c2c(O)cccc2Cc2cccc(O)c21,–,inactive
CN[C@H]1CC[C@@H](c2ccc(Cl)c(Cl)c2)c2ccccc21,"8.39% [at 42.5 µM, stronger effect = higher value] (inactive)",–
O=C1O[C@H]([C@@H](O)CO)C(O)=C1O,–,inactive
CCCCC(CC)C(=O)O (stereo unspecified),–,inactive
CC(O)(P(=O)(O)O)P(=O)(O)O,–,inactive

# Biological target: Thyrotropin receptor (Homo sapiens) (UniProt P16473)
# Assay: qHTS assay to identify small molecule antagonists of the thyroid stimulating hormone receptor (TSHR) signaling pathway (AID 1259385); further: nearly all actives have a fitted effect of over 20% in size; further: potency means the concentration at half of the fitted maximal effect
# Settings: TSHR-HEK293 cAMP HTRF, TSH-stimulated antagonist mode; series mostly up to 92.4 µM; activity change, negative = inhibition: at the top concentration
# How it was run: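 Antagonist mode: compound-treated TSHR-expressing HEK293 cells were stimulated with 1.5 ng/mL TSH (final) in presence of Ro20-1724 for 30 min at RT. HTRF cAMP detection after 1 h; each compound tested at 15 concentrations, triplicate.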
# Thyrotropin receptor (Homo sapiens), sequence (P16473 whole entry, looked up): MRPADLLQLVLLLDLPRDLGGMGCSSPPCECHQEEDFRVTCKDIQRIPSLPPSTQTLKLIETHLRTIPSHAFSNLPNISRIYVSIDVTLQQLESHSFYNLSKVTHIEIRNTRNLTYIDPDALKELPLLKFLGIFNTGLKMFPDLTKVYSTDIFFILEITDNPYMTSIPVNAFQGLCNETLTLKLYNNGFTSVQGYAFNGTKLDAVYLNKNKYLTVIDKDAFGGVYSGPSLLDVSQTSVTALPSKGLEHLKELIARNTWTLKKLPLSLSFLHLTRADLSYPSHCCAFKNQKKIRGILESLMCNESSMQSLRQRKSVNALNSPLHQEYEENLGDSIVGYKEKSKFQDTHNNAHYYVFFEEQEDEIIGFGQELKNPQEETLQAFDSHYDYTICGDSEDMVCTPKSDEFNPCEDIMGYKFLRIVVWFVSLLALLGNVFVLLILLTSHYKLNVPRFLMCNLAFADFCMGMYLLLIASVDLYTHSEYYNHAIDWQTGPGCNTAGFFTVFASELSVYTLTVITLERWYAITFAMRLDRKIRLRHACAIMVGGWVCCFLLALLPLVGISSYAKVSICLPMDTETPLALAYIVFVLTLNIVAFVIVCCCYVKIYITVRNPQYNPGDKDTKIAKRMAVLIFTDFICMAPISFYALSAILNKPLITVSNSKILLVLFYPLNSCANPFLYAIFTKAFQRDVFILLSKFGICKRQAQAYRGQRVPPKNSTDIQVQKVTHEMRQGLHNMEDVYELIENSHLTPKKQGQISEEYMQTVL
Structure (SMILES),Potency,"activity change, negative = inhibition"
CCCC[P+](CCCC)(CCCC)CCCC,inactive,–
Oc1ccccc1,inactive,–
CC/C(=C(\c1ccccc1)c1ccc(OCCN(C)C)cc1)c1ccccc1,61.5 µM (active) and 21.1 µM (active),–
C1CCC(C(CC2CCCCN2)C2CCCCC2)CC1 (stereo unspecified),33.5 µM (active),–
O=c1[nH]cc(F)c(=O)[nH]1,inactive,–
NC(=O)n1c(O)c(C(=O)c2cccs2)c2cc(Cl)ccc21,–,1.66% [at 42.5 µM] (inactive)
OC[C@H]1O[C@H](O[C@]2(CCl)O[C@H](CCl)[C@@H](O)[C@@H]2O)[C@H](O)[C@@H](O)[C@H]1Cl,inactive,–
CC1(C)S[C@@H]2[C@H](NC(=O)[C@H](N)c3ccccc3)C(=O)N2[C@H]1C(=O)O,inactive,–
F[B-](F)(F)F,inactive,–
O=C(Nc1ncc([N+](=O)[O-])s1)c1cccs1,–,-0.223% [at 42.5 µM] (inactive)
CC(=O)C(=O)O,inactive,–
C/C=C/C=C/C(=O)O,inactive,–
O=C1c2c(O)cccc2Cc2cccc(O)c21,inactive,–
CN[C@H]1CC[C@@H](c2ccc(Cl)c(Cl)c2)c2ccccc21,–,-7.16% [at 42.5 µM] (inactive)
O=C1O[C@H]([C@@H](O)CO)C(O)=C1O,inactive,–
CCCCC(CC)C(=O)O (stereo unspecified),inactive,–
CC(O)(P(=O)(O)O)P(=O)(O)O,inactive,–
